The panel holds about 79,000 compounds, 15% with a hit somewhere; the sample as a whole holds those more often. Active and inactive are the calls of the source. No stated cut-off is given here; in the data, active means growth inhibition above about 70%; inactive means the rest.
Assays:
[1] = NCI Yeast Anticancer Drug Screen. Data for the wt2 strain (AID 169); details: S. cerevisiae wt2 strain growth inhibition, active compounds read high
Method in brief: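 Growth of compound-treated yeast is measured and expressed as inhibition relative to vehicle-only controls.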

[2] = NCI Yeast Anticancer Drug Screen. Data for the mlh1 strain (AID 171);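 further: 0% = growth of vehicle-treated control cultures of the same strain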; details: S. cerevisiae mlh1 strain growth inhibition, active compounds read high
Method in brief: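 Test agents were incubated with yeast bearing a defined DNA damage repair or cell cycle control alteration; values are growth inhibition normalised to vehicle-treated cultures.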

[3] = NCI Yeast Anticancer Drug Screen. Data for the sgs1 strain (AID 173);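 further: 0% = growth of vehicle-only control cultures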; details: S. cerevisiae sgs1 mutant, active compounds read high
Method in brief: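 Strain with an altered DNA repair or cell cycle pathway exposed to compound. Growth then measured. Value = inhibition versus vehicle control.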

[4] = NCI Yeast Anticancer Drug Screen. Data for the mlh1 rad18 strain (AID 175); details: S. cerevisiae mlh1 rad18 strain growth inhibition, active compounds read high
Method in brief: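 A repair-deficient yeast strain is exposed to test compound, and growth is scored relative to vehicle-treated controls.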

[5] = NCI Yeast Anticancer Drug Screen. Data for the rad18 strain (AID 177); details: S. cerevisiae rad18 mutant growth inhibition, active compounds read high
Method in brief: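 DNA-repair-defective yeast; compound treatment; growth inhibition scored against vehicle.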

[6] = NCI Yeast Anticancer Drug Screen. Data for the rad52 strain (AID 147);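 further: 0% = growth of vehicle-treated control cultures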; details: S. cerevisiae rad52 mutant growth inhibition, active compounds read high
Method in brief: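 Growth of repair-deficient yeast cells was compared between compound-treated and vehicle-treated cultures to give percent inhibition.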

[7] = NCI Yeast Anticancer Drug Screen. Data for the wt1 strain (AID 149);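 further: 0% = growth of vehicle-treated wt1 cultures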; details: S. cerevisiae wt1 strain (SPY 50644) growth inhibition, active compounds read high
Method in brief: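 Each compound is tested on wt1 yeast and the loss of growth versus vehicle gives the inhibition value.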

[8] = NCI Yeast Anticancer Drug Screen. Data for the rad50EPP+ strain (AID 151);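 further: 0% = growth of vehicle-treated control cultures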; details: S. cerevisiae rad50 mutant strain, active compounds read high
Method in brief: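 Measured: growth inhibition of rad50EPP+ yeast. Reference: vehicle-treated controls. Screen uses strains with defined genetic alterations in DNA damage repair or cell cycle control.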

[9] = NCI Yeast Anticancer Drug Screen. Data for the mgt1 strain (AID 153); details: S. cerevisiae mgt1 mutant growth inhibition, active compounds read high
Method in brief: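 Compounds were applied to mgt1 mutant yeast, and growth was then compared against vehicle-treated control cultures to give percent inhibition.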

[10] = NCI Yeast Anticancer Drug Screen. Data for the rad50 strain (AID 155);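 further: 0% = growth of vehicle-only cultures of the same strain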; details: S. cerevisiae rad50 strain growth inhibition, active compounds read high
Method in brief: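 Vehicle-treated cultures provide the reference for the growth inhibition reported for compound-exposed, repair-deficient yeast.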

[11] = NCI Yeast Anticancer Drug Screen. Data for the mec2-1 strain (AID 157); details: S. cerevisiae mec2-1 strain, active compounds read high
Method in brief: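 Compounds were applied to mec2-1 yeast cells. Their growth was then compared with that of vehicle-treated cultures to give growth inhibition.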

[12] = NCI Yeast Anticancer Drug Screen. Data for the rad14 strain (AID 159);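 further: 0% = growth of vehicle-treated control cultures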; details: S. cerevisiae rad14 strain growth inhibition, active compounds read high
Method in brief: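 Inhibition of growth is reported for a repair-deficient yeast mutant following compound treatment, calculated relative to cultures that received vehicle.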

[13] = NCI Yeast Anticancer Drug Screen. Data for the sgs1 mgt1 strain (AID 161);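 further: 0% = growth of cultures given vehicle only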; details: S. cerevisiae sgs1 mgt1 strain, active compounds read high
Method in brief: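 Compounds are added to genetically altered yeast, and growth is compared with cultures given vehicle alone to give percent inhibition.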

[14] = NCI Yeast Anticancer Drug Screen. Data for the CLN2oe strain (AID 163);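 further: 0% = growth of vehicle-only control cultures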; details: S. cerevisiae CLN2oe strain, active compounds read high
Method in brief: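 Cells of an engineered yeast line with disturbed cell-cycle regulation are treated with compound. Inhibition of growth is then calculated relative to the vehicle-treated reference.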

[15] = NCI Yeast Anticancer Drug Screen. Data for the bub3 strain (AID 167); details: S. cerevisiae bub3 mutant strain, active compounds read high
Method in brief: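 Mutant yeast screening strain plus compound; vehicle-treated cultures serve as the 0% inhibition reference.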

[16] = NCI Yeast Anticancer Drug Screen. Data for the cln2 rad14 strain (AID 165);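 further: 0% = growth equal to vehicle treated cultures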; details: S. cerevisiae cln2 rad14 strain, active compounds read high
Method in brief: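 Strain: cln2 rad14 yeast, altered in cell cycle control and DNA damage repair. Read-out: growth inhibition vs vehicle.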

[17] = at 5.0 µM (retest, dose inferred, filed as 0.5)
[18] = at 50.0 µM (retest, dose inferred, filed as 5.0)

Measured: growth inhibition

c1ccc(N=c2nc(N3CCOCC3)ss2)cc1
inactive: [1]; at 1.2 µM -1% | [1]; at 3.7 µM 18% | [1]; at 11.0 µM 53% | [2]; at 1.2 µM -1% | [2]; at 3.7 µM 14% | [3]; at 1.2 µM 7% | [3]; at 3.7 µM 37% | [4]; [17] 26% | [5]; at 1.2 µM 0% | [5]; at 3.7 µM 18% | [5]; at 11.0 µM 64%
active: [1]; at 33.0 µM 98% | [1]; at 100.0 µM 99% | [2]; at 11.0 µM 73% | [2]; at 33.0 µM 99% | [2]; at 100.0 µM 99% | [3]; at 11.0 µM 87% | [3]; at 33.0 µM 99% | [3]; at 100.0 µM 99% | [4]; [18] 98% | [4]; at 50.0 µM 98.4% | [5]; at 33.0 µM 99% | [5]; at 100.0 µM 94%

Cn1cnc(N)c1C(=N)[Se]
inactive: [6]; at 1.2 µM 7% | [6]; at 3.7 µM 26% | [7]; at 1.2 µM -1% | [7]; at 3.7 µM 3% | [7]; at 11.0 µM 10% | [7]; at 33.0 µM 47% | [8]; at 1.2 µM 66% | [9]; at 1.2 µM 1% | [9]; at 3.7 µM -1% | [9]; at 11.0 µM 4% | [9]; at 33.0 µM 44% | [9]; at 100.0 µM 57% | [10]; at 1.2 µM 27% | [10]; at 3.7 µM 59% | [10]; [17] -44% | [11]; at 1.2 µM -2% | [11]; at 3.7 µM 0% | [11]; [17] -46% | [11]; at 11.0 µM 48% | [11]; [18] 50% | [12]; at 1.2 µM 9% | [12]; at 3.7 µM 15% | [12]; at 11.0 µM 46% | [13]; [17] -61% | [13]; [18] -32% | [13]; at 50.0 µM 13.3% | [14]; at 1.2 µM 1% | [14]; at 3.7 µM -2% | [14]; at 11.0 µM -3% | [14]; at 33.0 µM 11% | [14]; at 100.0 µM 28% | [15]; at 1.2 µM 4% | [15]; at 3.7 µM 15% | [15]; [17] -67% | [15]; [18] 64% | [1]; at 1.2 µM 10% | [1]; at 3.7 µM 25% | [1]; at 11.0 µM 59% | [2]; at 1.2 µM 2% | [2]; at 3.7 µM -3% | [2]; at 11.0 µM 28% | [2]; at 33.0 µM 60% | [3]; at 1.2 µM 2% | [3]; at 3.7 µM -1% | [3]; at 11.0 µM 40% | [4]; [17] -126% | [5]; at 1.2 µM -9% | [5]; at 3.7 µM 7% | [5]; at 11.0 µM 58%
active: [6]; at 11.0 µM 70% | [6]; at 33.0 µM 95% | [6]; at 100.0 µM 95% | [7]; at 100.0 µM 80% | [8]; at 3.7 µM 90% | [8]; at 11.0 µM 98% | [8]; at 33.0 µM 98% | [8]; at 100.0 µM 95% | [10]; at 11.0 µM 93% | [10]; at 33.0 µM 95% | [10]; [18] 89% | [10]; at 50.0 µM 96.5% | [10]; at 100.0 µM 93% | [11]; at 33.0 µM 93% | [11]; at 50.0 µM 86.5% | [11]; at 100.0 µM 93% | [12]; at 33.0 µM 91% | [12]; at 100.0 µM 94% | [15]; at 11.0 µM 80% | [15]; at 33.0 µM 97% | [15]; at 50.0 µM 78.2% | [15]; at 100.0 µM 94% | [1]; at 33.0 µM 77% | [1]; at 100.0 µM 87% | [2]; at 100.0 µM 89% | [3]; at 33.0 µM 84% | [3]; at 100.0 µM 92% | [4]; [18] 84% | [4]; at 50.0 µM 80.5% | [5]; at 33.0 µM 80% | [5]; at 100.0 µM 91%

COC(=O)C1=C(C(=O)OC)SC2(S1)C(C(=O)OC)=C(C(=O)OC)Sc1c2ssc1=O
inactive: [6]; at 1.2 µM 55% | [7]; at 1.2 µM 27% | [7]; at 3.7 µM 26% | [7]; at 11.0 µM 66% | [8]; at 1.2 µM 9% | [8]; at 3.7 µM 8% | [8]; at 11.0 µM 30% | [8]; at 33.0 µM 56% | [8]; at 100.0 µM 54% | [9]; at 1.2 µM 44% | [9]; at 3.7 µM 51% | [10]; at 1.2 µM 46% | [10]; [17] 13% | [11]; at 1.2 µM 16% | [11]; at 3.7 µM 17% | [11]; [17] 17% | [12]; at 1.2 µM 27% | [12]; at 3.7 µM 30% | [13]; [17] 26% | [14]; at 1.2 µM 14% | [14]; at 3.7 µM 26% | [15]; at 1.2 µM 23% | [15]; at 3.7 µM 32% | [15]; [17] 55% | [1]; at 1.2 µM 21% | [1]; at 3.7 µM 54% | [3]; at 1.2 µM 43% | [3]; at 3.7 µM 58% | [4]; [17] 26% | [5]; at 1.2 µM 30% | [5]; at 3.7 µM 55%
active: [6]; at 3.7 µM 72% | [6]; at 11.0 µM 93% | [6]; at 33.0 µM 98% | [6]; at 100.0 µM 89% | [7]; at 33.0 µM 99% | [7]; at 100.0 µM 94% | [9]; at 11.0 µM 88% | [9]; at 33.0 µM 99% | [9]; at 100.0 µM 92% | [10]; at 3.7 µM 73% | [10]; at 11.0 µM 93% | [10]; at 33.0 µM 98% | [10]; [18] 95% | [10]; at 50.0 µM 82.2% | [10]; at 100.0 µM 91% | [11]; at 11.0 µM 85% | [11]; at 33.0 µM 98% | [11]; [18] 95% | [11]; at 50.0 µM 86.2% | [11]; at 100.0 µM 88% | [12]; at 11.0 µM 80% | [12]; at 33.0 µM 99% | [12]; at 100.0 µM 92% | [13]; [18] 95% | [13]; at 50.0 µM 84.1% | [14]; at 11.0 µM 91% | [14]; at 33.0 µM 98% | [14]; at 100.0 µM 91% | [16]; [17] 70% | [16]; [18] 95% | [16]; at 50.0 µM 86.2% | [15]; at 11.0 µM 88% | [15]; at 33.0 µM 98% | [15]; [18] 94% | [15]; at 50.0 µM 78.8% | [15]; at 100.0 µM 91% | [1]; at 11.0 µM 99% | [1]; at 33.0 µM 96% | [1]; at 100.0 µM 89% | [3]; at 11.0 µM 87% | [3]; at 33.0 µM 99% | [3]; at 100.0 µM 93% | [4]; [18] 96% | [4]; at 50.0 µM 86.8% | [5]; at 11.0 µM 91% | [5]; at 33.0 µM 95% | [5]; at 100.0 µM 90%

Reference: PubChem BioAssay (NCI)
